EPAC1 agonist = EPAC1 (human) agonism; 360,000 tested, 0.073% active; Potency, µM (top dose mostly 154 µM), for inactives: top-dose activation, most hits filed as activators; EPAC1 agonist qHTS, biochemical assay; response scale: 100% = response to 6.5 mM cAMP; O95398; AID 720707; also: nearly all actives have a fitted effect of over 60% in size
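Compounds were pinned as a concentration titration into mixtures of EPAC1 (100 nM), BODIPY-GDP-loaded Rap1B (250 nM) and GDP (50 uM). After 5 min at room temperature, fluorescence was followed for 30 min; activity was scaled to 6.5 mM cAMP.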
BRCA1 expr act = activators of BRCA1 expression. MCF7-BRCA1-FFLuc reporter, luminescence, 48 h; response scale: scaled: vehicle 0%, 10 µM genistein 100%. Potency, µM (series often up to 46.1 µM), inactives show at the top dose activation, actives largely listed as activators. 380,000 tested, 1.1% active; also: nearly all actives have a fitted effect of over 80% in size
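48 h compound treatment of MCF7-BRCA1-FFLuc cells (phenol-red free MEM, 37 °C), then 15 min with luciferase substrate and luminescence imaging.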
USP1 inh = blocks the human USP1/UAF1 deubiquitinase complex; O94782; recombinant USP1/UAF1, Ub-Rhodamine cleavage fluorescence; Potency, µM (series often up to 57.1 µM), inactives show at the highest dose activity change, negative = inhibition, actives largely listed as inhibitors; 390,000 tested, 0.23% active; AID 743255; also: % is scaled to controls: 0 for no effect and ±100 for the full control effect; nearly all actives have a fitted effect of over 60% in size
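USP1/UAF1 complex at 1 nM was preincubated with compound for 15 min at room temperature, then Ub-Rho substrate (150nM final) was added. Fluorescence (480/540 nm) was read kinetically, 6 reads every 60 seconds.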
EPAC1 antagonist = EPAC1 (human) antagonism; O95398; EPAC1 GEF assay, Rap1b-BODIPY-GDP exchange fluorescence; Potency, µM (top dose mostly 115 µM), without a hit: at the top dose activity change, negative = inhibition, usual class: inhibitors; 360,000 tested, 0.14% active;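 also: plate controls were vehicle for no effect and positive control for full effect; nearly all actives have a fitted effect of over 50% in size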
EPAC2 ag = activates human EPAC2 exchange factor; Q8WZA2; EPAC2 activation, biochemical qHTS; response scale: 100% = 6.5 mM cAMP response; Potency, µM (doses to about 154 µM), for the others: at the highest dose activation, actives largely listed as activators; 360,000 tested, 0.079% active; also: nearly all actives have a fitted effect of over 50% in size
Target sequence (Q8WZA2 whole entry, looked up): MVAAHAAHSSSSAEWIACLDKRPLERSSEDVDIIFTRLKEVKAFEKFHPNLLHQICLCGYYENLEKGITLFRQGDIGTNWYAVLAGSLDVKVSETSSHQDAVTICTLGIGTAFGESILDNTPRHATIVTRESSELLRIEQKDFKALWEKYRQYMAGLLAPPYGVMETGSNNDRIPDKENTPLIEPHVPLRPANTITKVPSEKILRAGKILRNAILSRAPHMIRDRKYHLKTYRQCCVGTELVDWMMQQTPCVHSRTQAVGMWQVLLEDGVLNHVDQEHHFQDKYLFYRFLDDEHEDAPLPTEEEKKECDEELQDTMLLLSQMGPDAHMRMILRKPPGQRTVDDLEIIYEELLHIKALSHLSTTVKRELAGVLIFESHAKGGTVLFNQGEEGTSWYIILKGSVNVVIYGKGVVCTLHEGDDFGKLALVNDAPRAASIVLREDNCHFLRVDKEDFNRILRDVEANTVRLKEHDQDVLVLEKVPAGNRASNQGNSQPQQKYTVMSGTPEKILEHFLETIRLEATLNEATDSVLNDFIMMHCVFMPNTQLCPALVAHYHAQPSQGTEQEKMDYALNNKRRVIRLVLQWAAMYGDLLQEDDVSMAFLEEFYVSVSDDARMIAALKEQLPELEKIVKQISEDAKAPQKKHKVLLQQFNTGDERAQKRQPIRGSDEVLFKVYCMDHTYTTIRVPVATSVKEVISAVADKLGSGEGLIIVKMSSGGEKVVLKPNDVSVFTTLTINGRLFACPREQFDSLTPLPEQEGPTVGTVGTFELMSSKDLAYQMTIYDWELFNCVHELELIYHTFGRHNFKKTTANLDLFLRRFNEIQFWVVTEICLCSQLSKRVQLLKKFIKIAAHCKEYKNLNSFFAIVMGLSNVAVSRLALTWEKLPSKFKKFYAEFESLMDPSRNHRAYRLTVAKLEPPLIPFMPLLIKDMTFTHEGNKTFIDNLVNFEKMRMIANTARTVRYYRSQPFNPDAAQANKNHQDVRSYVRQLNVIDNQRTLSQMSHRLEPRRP
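In this primary screen, activation is scored as increased exchange of BODIPY-GDP from Rap1B by 100 nM EPAC2, with 50 uM GDP as competitor. Signal is normalized to the 6.5 mM cAMP agonist control.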
EPAC2 antagonist = blocks human EPAC2 exchange factor; Q8WZA2; Potency, µM (titrated, usually from 114 µM), for the others: at the highest dose activity, negative = inhibition, actives largely listed as inhibitors; EPAC2 GEF exchange of Rap1B-BODIPY-GDP, fluorescence; 360,000 tested, 0.18% active; also: % is scaled to controls: 0 for no effect and ±100 for the full control effect; nearly all actives have a fitted effect of over 45% in size
An asterisk follows results filed as active. An excerpt weighted towards active compounds, which were near 1.4% of everything screened. Calls follow the shape of the dose curve; as a rule, active = well fitted curve in the direction sought with a large enough effect; inconclusive = small, poorly fitted or top-dose-only effect, or another doubt; inactive = no such curve, though single readings can be large; an effect the other way counts as inactive or inconclusive. Potency is read from the fitted curve at half-maximal effect.

Cn1cc(-c2ccc(C(=O)Nc3cccc(Oc4ccccc4)c3)c3occc23)cn1 was read as EPAC1 agonist 6%, BRCA1 expr act 11µM*, EPAC1 antagonist 7%, EPAC2 ag 0% and EPAC2 antagonist 9%.
`Cc1ccc2c(=O)cc(C(=O)Nc3c(C(=O)Nc4cccc(Cl)c4)oc4ccccc34)oc2c1` gave USP1 inh -12%.
`CCN1C(=O)N(S(=O)(=O)c2ccc(C)cc2)[C@@H](c2ccccc2)C(C(=O)OC)=C1C` gave EPAC1 agonist 0%, BRCA1 expr act -52%, USP1 inh inconclusive, EPAC1 antagonist 5%, EPAC2 ag 14% and EPAC2 antagonist -18%.
`O=C(NNc1ccccc1)OCc1ccccc1` gave EPAC1 agonist 12%, BRCA1 expr act 11µM*, USP1 inh -10%, EPAC1 antagonist 3%, EPAC2 ag 3% and EPAC2 antagonist 6%.
O=c1c2ccccc2nc2ccc(NCc3ccco3)nn12 was read as EPAC1 agonist 5%, BRCA1 expr act 3.5µM*, USP1 inh -10%, EPAC1 antagonist -3%, EPAC2 ag 7% and EPAC2 antagonist 12%.
`CC1(C)Cc2c(sc(NC(=O)c3ccc(C(=O)c4ccccc4)cc3)c2C#N)C(C)(C)N1` gave EPAC1 agonist -2%, BRCA1 expr act -24%, USP1 inh -7%, EPAC1 antagonist 8%, EPAC2 ag -5% and EPAC2 antagonist 0%.
Screening O=C(O[C@@H]1OC2COC(=O)c3cc(O)c(O)c(O)c3-c3c(cc(O)c(O)c3O)C(=O)O[C@@H]([C@H]1O)[C@@H]2O)c1cc(O)c(O)c(O)c1 returned EPAC1 agonist 3%, BRCA1 expr act -17%, USP1 inh inconclusive, EPAC1 antagonist 89µM*, EPAC2 ag -2% and EPAC2 antagonist -14%.
Screening COc1cc(NC(=S)NCCC(c2ccccc2)c2ccccc2)cc(OC)c1 returned EPAC1 agonist 89µM*, BRCA1 expr act -20%, USP1 inh inconclusive, EPAC1 antagonist 60%, EPAC2 ag 5% and EPAC2 antagonist -8%.
For C/C(=N\NC(=O)c1cc2c(s1)CCC(C)C2)c1ccncc1 (stereo not given) the results were EPAC1 agonist -7%, BRCA1 expr act 55%, USP1 inh -13%, EPAC1 antagonist -8%, EPAC2 ag -2% and EPAC2 antagonist 13%.
For COc1ccc(-n2nnnc2C2CCN(S(=O)(=O)c3ccc(C(C)(C)C)cc3)CC2)cc1 the results were USP1 inh -4%.
Screening C/C(=N\OCc1ccc(C#N)cc1)c1ccc(S(=O)(=O)N(C)C)cc1 returned EPAC1 agonist 13%, BRCA1 expr act 7.1µM*, USP1 inh -17%, EPAC1 antagonist 6%, EPAC2 ag 9% and EPAC2 antagonist -6%.
For c1ccc(-c2nnc(-c3ccccc3)o2)cc1 the results were EPAC1 agonist -7%, BRCA1 expr act 79%, USP1 inh -11%, EPAC1 antagonist 14%, EPAC2 ag -1% and EPAC2 antagonist 7%.
COc1ccc(-n2c(C)cc(C(=O)CCl)c2C)cc1 was read as EPAC1 agonist 8%, BRCA1 expr act -74%, USP1 inh -24%, EPAC1 antagonist -30%, EPAC2 ag 11% and EPAC2 antagonist 7.9µM*.
Screening Cc1ccccc1NC(=O)CN1C(=O)N/C(=C\c2ccccc2OCc2ccc(C(=O)O)cc2)C1=O returned EPAC1 agonist 11%, BRCA1 expr act 20%, USP1 inh inconclusive, EPAC1 antagonist inconclusive, EPAC2 ag 6% and EPAC2 antagonist -15%.
Screening CC1CCC(NC(=O)c2ccc3nc[nH]c3c2)CC1 (stereo not given) returned EPAC1 agonist 2%, BRCA1 expr act 11µM*, USP1 inh 2%, EPAC1 antagonist -1%, EPAC2 ag 8% and EPAC2 antagonist -7%.
Screening CCOC(=O)c1cnc(SCc2ccccc2)nc1N returned EPAC1 agonist 18%, BRCA1 expr act 2.2µM*, USP1 inh -8%, EPAC1 antagonist -12%, EPAC2 ag 21% and EPAC2 antagonist -6%.
CC(=O)O[C@@H](Cc1ccc(O)cc1)C(=O)CC(C)C was read as EPAC1 agonist -8%, BRCA1 expr act -10%, EPAC1 antagonist 4%, EPAC2 ag 6% and EPAC2 antagonist 7%.
CCn1cc(C(=O)NCC(OC)OC)c(=O)c2cc(S(=O)(=O)N3CCC(C)CC3)ccc21 was read as EPAC1 agonist -6%, BRCA1 expr act -28%, USP1 inh -7%, EPAC1 antagonist 2%, EPAC2 ag -8% and EPAC2 antagonist -2%.
For O=C(NCC1CC1)NC(=O)c1c(F)cccc1Cl the results were EPAC1 agonist 12%, BRCA1 expr act 41%, USP1 inh -16%, EPAC1 antagonist -6%, EPAC2 ag 2% and EPAC2 antagonist -11%.
`Cc1ccc(NC(=O)Nc2ccc3c(c2)nnn3C)cc1C` gave EPAC1 agonist -3%, BRCA1 expr act 2.8µM*, USP1 inh -19%, EPAC1 antagonist 26%, EPAC2 ag 0% and EPAC2 antagonist 6%.
`C=CCN1C=C2C(=O)C(C)(OC(=O)CCC(=O)OC)C(=O)C(Br)=C2C=C1c1ccc(OC)cc1` (stereo not given) gave EPAC1 agonist 27%, BRCA1 expr act 0%, USP1 inh 32µM*, EPAC1 antagonist 8%, EPAC2 ag 30% and EPAC2 antagonist 9%.
For COc1ccc(NC(=O)Nc2nc(C)cc(C)n2)c(OC)c1 the results were EPAC1 agonist 6%, BRCA1 expr act -39%, USP1 inh -3%, EPAC1 antagonist -7%, EPAC2 ag 6% and EPAC2 antagonist 8%.
Screening O=C(c1cc(Cl)nc2ccccc12)N(Cc1nnc(-c2ccccc2Cl)o1)C1CC1 returned EPAC1 agonist 8%, BRCA1 expr act -23%, USP1 inh -7%, EPAC1 antagonist -16%, EPAC2 ag 13% and EPAC2 antagonist -5%.
Cc1cc(-c2ccc(C)c(S(=O)(=O)NC(c3cccs3)C(C)C)c2)on1 (stereo not given) was read as BRCA1 expr act -25% and USP1 inh -11%.
O=C(O)c1ccc(COc2ccc([N+](=O)[O-])cc2Cl)cc1 was read as EPAC1 agonist 1%, BRCA1 expr act 13µM*, USP1 inh -22%, EPAC1 antagonist -4%, EPAC2 ag 1% and EPAC2 antagonist 5%.
`COC(=O)c1cc(Cl)c(NC(=O)C(C)C)cc1OC` gave EPAC1 agonist 2%, BRCA1 expr act -9%, USP1 inh -7%, EPAC1 antagonist -9%, EPAC2 ag 6% and EPAC2 antagonist 6%.
Screening Cc1cc(C(F)F)n2nc(C(=O)Nc3c(C)cccc3C)nc2n1 returned BRCA1 expr act 7% and USP1 inh -13%.

Screening data (PubChem)
